Assay results as given in PubChem BioAssay AID1159580 (chemical genetic matrix, 2015).
Screen size: about 5,500 compounds; about 2,000 (36%) were called active. Inconclusive results (about 18%) are left out. Rule as the data show it: active = normalized growth mostly below about 0.91 (no sharp cut-off); inconclusive = no clear call, values can overlap the other calls; inactive = mostly above about 0.92. The list shows a part of the results.

Experiment: chemical genetic growth profiling, strain panel (AID 1159580);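 also: tested at 20 µM; growth read once vehicle control cultures reached saturation at 30 °C; 1 = growth at the plate median or of vehicle wells; lower values mean less growth of the strain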
Settings: S. cerevisiae deletion strains, growth OD

Measured: normalized growth

N.N.N.N.N.N.N.N.N.N.N.N.N.N.O.O.[Ru+4].[Ru+5].[Ru+5]
inactive: locus YMR263W, strain SAP30, hits give low values 0.993
active: locus YAL040C, strain CLN3, hits give low values 0.206 | locus YDR363W, strain ESC2, hits give low values 0.323 | locus YER002W, strain NOP16, hits give low values 0.155 | locus YGR078C, strain PAC10, hits give low values 0.158 | locus YGR229C, strain SMI1, hits give low values 0.151 | locus YJR075W, strain HOC1, hits give low values 0.115 | locus YMR307W, strain GAS1, hits give low values 0.218 | locus YNL128W, strain TEP1, hits give low values 0.194 | locus YNL153C, strain GIM3, hits give low values 0.193 | locus YNL175C, strain NOP13, hits give low values 0.175 | locus YNL197C, strain WHI3, hits give low values 0.154 | locus YNL224C, strain SQS1, hits give low values 0.173 | locus YOR083W, strain WHI5 (second series), hits give low values 0.167
